# The panel holds about 83,000 compounds, 20% with a hit somewhere; the sample as a whole holds those more often.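 Results are percent growth after 48 hours of single-concentration exposure. 100 means growth as in untreated cells, lower positive values show inhibition; negative values down to -100 show cell death.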 Activity calls are given as the source filed them. The calls were made as follows: active = growth percent below 10; inactive = the rest.
# System: MDA-MB-468 breast
# Test: NCI-60 one-dose screen, 48 h (100 = growth as untreated, 0 = no growth, -100 = all killed)
# Conditions: 10 µM unless noted
row,Structure (SMILES),growth
1,CCCn1nc(-c2ccccc2)c2c(-c3ccccc3)onc2c1=O,43.6% (inactive)
2,COc1ccc(/C(C#N)=C/c2cccc(OC)c2OC)cc1,-19.3% (active)
3,CSc1ccc(-c2cc(-c3ccc(NC(=O)CCCN4CCCC4)cc3)nc(-c3ccc(NC(=O)CCCN4CCCC4)cc3)c2)cc1,14.4% (inactive)
4,O=C(CN1CCN(c2cc3c(cc2F)c(=O)c(C(=O)O)cn3C2CC2)CC1)Nc1ccc(C(=O)/C=C/c2ccc(Cl)cc2)cc1,95.1% (inactive)
5,CCn1c2ccccc2c2ccc(C(C)=O)cc21,104% (inactive)
6,CN=C(NC)N/N=C(C)\C=N\NC(=NC)NC,121% (inactive)
7,Cn1c([N+](=O)[O-])cnc1/C=C1\Oc2ccc(Br)cc2C1=O,13.1% (inactive)
8,N#CC1=C(N)Oc2c(sc3c(Br)cccc23)C1c1ccc([N+](=O)[O-])cc1 (stereo not given),42.2% (inactive)
9,CSc1nc(N)nc2c1ncn2C,108% (inactive)
10,COc1ccc(-c2nc3sccn3c2-c2ccnc(NCCCNS(=O)(=O)c3ccc4ccccc4c3)n2)cc1,71.1% (inactive)
11,CC1(C)[C@@H](O)CC[C@]2(C)[C@H]3CC[C@@H]4[C@H]5[C@H](c6cn(-c7ccccc7)nn6)CC[C@]5(CO)CC[C@@]4(C)[C@]3(C)CC[C@@H]12,65.4% (inactive)
12,Oc1ccc(Cc2ccc(O)c(C3CC(c4ccc(Cl)cc4)=NN3)c2)cc1C1CC(c2ccc(Cl)cc2)=NN1 (stereo not given),23.3% (inactive)
13,OCCSc1ccc(Cl)cc1,106% (inactive)
14,O=C1/C(=C/c2ccccc2Br)COc2ccc(O)cc21,69.1% (inactive)
15,O=C(NCCCl)c1cc(Cl)cc(Cl)c1,108% (inactive)
16,COc1ccc([C@H]2[C@@H](F)C(=O)N2c2cc(OC)c(OC)c(OC)c2)cc1F,23% (inactive)
17,O=c1ccccc(-c2ccc(Br)cc2)c1O,12.3% (inactive)
18,C=CCN=C(N)SCCCCCCSC(N)=NCC=C,84.7% (inactive)
19,Cc1cccc(C)c1Nc1nnc(-c2ccc(F)cc2)o1,102% (inactive)
20,COc1cc(/C=N/NC(=O)c2ccc(-n3cc(-c4ccccc4)nn3)cc2)cc(OC)c1OC,31.6% (inactive)

row,Structure (SMILES),growth
1,C#CCn1cnc2c(Nc3cccc(NC(=O)CCl)c3)ncnc21,23.5% (inactive)
2,C=C(C)[C@@H]1CC[C@]2(C(=O)N3CCCNCC3)CC[C@]3(C)[C@H](CC[C@@H]4[C@@]5(C)CCC(=O)C(C)(C)[C@@H]5CC[C@]43C)[C@@H]12,90.8% (inactive)
3,CC1CCN(Cc2ccc(NC(=O)c3cc4ccc5cccnc5c4[nH]3)cc2)CC1,21% (inactive)
4,O=S(=O)(OCCOS(=O)(=O)c1ccccc1)c1ccccc1,95% (inactive)
5,COC(=O)[C@H](C(C)C)n1c(=O)c2cc(OC)c(OC)cc2c2cnc3[nH]ccc3c21,36.5% (inactive)
6,CC1(c2ccccc2O)NN=C(/N=C/c2cccc([N+](=O)[O-])c2)N1C(Cc1c[nH]c2ccccc12)C(=O)O (stereo not given),103% (inactive)
7,CCCCN(CCCC)c1ccc(C(=N)c2ccc(N(CCCC)CCCC)cc2)cc1,-92.9% (active)
8,Clc1ccc(Nc2nnc(COc3ccccc3)c3ccccc23)cc1,-16.9% (active)
9,CC(C)(C)n1cc(-c2ccnc(NCCCNS(=O)(=O)c3cccc(F)c3)n2)c(-c2ccc(Cl)c(O)c2)n1,104% (inactive)
10,Cc1cc(N2CCCC2)nc(N(CCNc2ccnc3cc(Cl)ccc23)Cc2ccco2)n1,13.3% (inactive)
11,COC(=O)c1nc(-c2ccccc2)oc1S(=O)(=O)N1CCN(c2cccc(Cl)c2)CC1,46.6% (inactive)
12,N#C/C(=C\c1ccc(N2CCCCC2)cc1)C(=O)Nc1sc2c(c1C#N)CCC2,119% (inactive)
13,Cc1ccccc1-n1nnc(C(=O)Nc2ccc(-c3ccccc3)cn2)c1C,4.89% [50 µM] (active)
14,C=C(C)[C@@H]1CC[C@]2(C(=O)NCC#CCN3CCN(C)CC3)CC[C@]3(C)[C@H](CC[C@@H]4[C@@](C)(CCC#N)[C@H](C(=C)C)CC[C@]43C)[C@@H]12,18.7% (inactive)
15,Cc1nc2sc(C(=O)Nc3cccc(Cl)c3)c(N)c2cc1C(O)c1ccccc1 (stereo not given),15.3% (inactive)
16,O=C1C=C[C@H](O)[C@@]2(CO)O[C@@H]12,54.5% (inactive)
17,COC(=O)CCCNC(=O)C(=O)c1c(O)c(O)c(C(C)C)c2cc(C)c(-c3c(C)cc4c(C(C)C)c(O)c(O)c(C(=O)C(=O)NCCCC(=O)OC)c4c3O)c(O)c12,-1.3% (active)
18,COc1ccc(-c2cc(=O)n(-c3nc4ccccc4[nH]3)[nH]2)cc1OC,83% (inactive)
19,O=C(Nc1nc2ccc(S(=O)(=O)Nc3ccc(C4(C(F)(F)F)CC4)cc3)cc2[nH]1)c1cnccn1,-12% (active)
20,Cc1cc(NCc2cc(Nc3ccnc4cc(Cl)ccc34)ccc2F)nc(Cl)n1,-3.4% (active)

# — PubChem BioAssay (NCI)
